# About 79,000 compounds went through this panel and 15% of them were active in at least one assay; those are over-represented in the sample as a whole. Activity calls are given as the source filed them. No stated cut-off is given here; in the data, active means growth inhibition above about 70%; inactive means the rest.
# Test: NCI Yeast Anticancer Drug Screen. Data for the cln2 rad14 strain (AID 165);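 further: 0% = growth equal to vehicle treated cultures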
# Settings: S. cerevisiae cln2 rad14 strain, at 5.0 µM (retest, dose inferred, filed as 0.5), stronger effect = higher value
# In short: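 Growth inhibition, relative to vehicle-treated controls, is the read-out. The test organism is a yeast strain with defined genetic alterations, cln2 rad14.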
row,SMILES,growth inhibition
1,CCCCCCOC(=O)Nc1ccc(S(=O)(=O)N2CCCCC2)cc1,-87% (inactive)
2,CCCCCCCCCCCOc1cccc(N2C(N)=NC(N)=NC2(C)C)c1,98% (active)
3,O=Nc1c(NO)c2ccccc2c2ccccc12,2% (inactive)
4,CCCCCCCCCCCCCCCCOS(=O)(=O)O,5% (inactive)
5,CCCCCCCCCCCCCCCCCC[N+](C)(C)Cc1ccc(C[N+](C)(C)CCCCCCCCCCCCCCCCCC)cc1,-2% (inactive)
6,NNc1ccc2ccccc2n1,6% (inactive)
7,Cc1cc(NC(=S)SCc2ccc(F)cc2)c([N+](=O)[O-])cc1C,19% (inactive)
8,COC(=O)/C(=C\c1cn(C(C)=O)c2ccccc12)P(=O)(OC)OC,31% (inactive)
9,O=C(Nc1ccccc1)c1ccccc1O,-3% (inactive)
10,CC(=O)c1c2c(cc3c1CC1(Cc4ccccc4C1=O)C3)CCC2 (centres undefined),27% (inactive)
11,CC(=O)c1c(-c2ccco2)c(C#N)c(=S)n(C2OC(CO)C(O)C(O)C2O)c1-c1ccccc1 (centres undefined),14% (inactive)
12,CC1(C)OC2C(CO)OC(n3ncc(=S)[nH]c3=O)C2O1 (centres undefined),-1% (inactive)
13,C=C(C)C1CC/C(C)=C/CCC2(C)OC2CC/C(CO)=C\C1O (centres undefined),48% (inactive)
14,CC(C)CCSc1ncnc2nc[nH]c12,-4% (inactive)
15,COC(=O)C1(Cc2ccc3c(c2)CCC3)Cc2ccc3c(c2C1O)CCC3 (centres undefined),-4% (inactive)
16,Nc1ccc(C(=O)NN2C(=O)C(Cl)C2c2cc(Br)cc(Br)c2O)cc1 (centres undefined),-20% (inactive)
17,COc1ccc(SC2=C(N(C)C(C)=O)C(=O)c3ccccc3C2=O)cc1,95% (active)
18,O=[N+]([O-])c1ccc(N/N=C/CCCCCCCCCCBr)c([N+](=O)[O-])c1,-4% (inactive)
19,O=C(c1ccccc1)c1cccc2ccccc12,-2% (inactive)
20,O=S1(=O)CCc2ccccc2C(Br)C1Br (centres undefined),17% (inactive)
21,CC(/C=N/NS(=O)(=O)c1ccc(C)cc1)=C(c1ccccc1)c1ccccc1,-10% (inactive)
22,Cc1cc(CC(O)(C(F)(F)F)C(F)(F)F)cc(CC(O)(C(F)(F)F)C(F)(F)F)n1,9% (inactive)
23,O=S(=O)(c1cc(Cl)c(Cl)cc1Cl)N(CCCCCN(S(=O)(=O)c1cc(Cl)c(Cl)cc1Cl)S(=O)(=O)c1cc(Cl)c(Cl)cc1Cl)S(=O)(=O)c1cc(Cl)c(Cl)cc1Cl,-10% (inactive)
24,O=c1cc(-c2ccccc2)oc2ccc(-c3ccc4oc(-c5ccccc5)cc(=O)c4c3)cc12,-1% (inactive)

# Same assay, conditions: S. cerevisiae cln2 rad14 strain, at 50.0 µM (retest, dose inferred, filed as 5.0), stronger effect = higher value
row,SMILES,growth inhibition
1,COC(=O)C1C(c2ccccc2)=N[C@@H](c2ccccc2)[C@H]1C(=O)OC (some centres undefined),7% (inactive)
2,CCCCCCCCCC(C)CC(=O)NCCCN(C)CCCCN(C)C (centres undefined) (tested in a mixture with another compound),27% (inactive)
3,Cc1ccc(N=C2SC(=S)N(CCC[N+](C)(C)C)C2=Nc2ccc(C)cc2)cc1,99% (active)
4,N#CSc1ccc(O)c2ccccc12,98% (active)
5,CCCCCC1OC(CCCCC)OC(CCCCC)O1 (centres undefined),3% (inactive)
6,ClC1(c2ccccc2)c2ccccc2-c2ccccc21,92% (active)
7,CCN(CC)c1ccc(NC(CC(O)c2ccccc2)c2ccccc2)cc1 (centres undefined),-3% (inactive)
8,CCCCCCC[n+]1ccc(C(=O)c2ccccc2)cc1,100% (active)
9,O=c1[nH][nH]c(=O)c2c1nc(SCc1ccccc1)n2Cc1ccccc1,-4% (inactive)
10,CCOC(=O)C(NNc1ccccc1)C(c1ccccc1)[P+](c1ccccc1)(c1ccccc1)c1ccccc1 (centres undefined),99% (active)
11,CC(C)/C=C1\CCC(CN2CCOCC2)C1=O (centres undefined),20% (inactive)
12,CCc1cc2nc3c(=O)[nH]c(=O)nc-3n(CCN(CCO)CCO)c2cc1CC,-6% (inactive)
13,c1ccc2c(c1)OCC(CN1CCN(CC3COc4ccccc4O3)CC1)O2 (centres undefined),58% (inactive)
14,CNC(C)C(=O)c1ccc2ccc3ccccc3c2c1 (centres undefined),16% (inactive)
15,O=[N+]([O-])c1ccc(N=C(Cl)C(Cl)(c2ccccc2)c2ccccc2)cc1,97% (active)
16,O=[N+]([O-])c1ccc2c(c1)Cc1cc(Cl)ccc1-2,3% (inactive)
17,CCCCCCOC(=O)Nc1ccc(S(=O)(=O)N2CCCCC2)cc1,44% (inactive)
18,CCCCCCCCCCCOc1cccc(N2C(N)=NC(N)=NC2(C)C)c1,90% (active)
19,O=Nc1c(NO)c2ccccc2c2ccccc12,82% (active)
20,CCCCCCCCCCCCCCCCOS(=O)(=O)O,99% (active)

row,SMILES,growth inhibition
1,CCCCCCCCCCCCCCCCCC[N+](C)(C)Cc1ccc(C[N+](C)(C)CCCCCCCCCCCCCCCCCC)cc1,-9% (inactive)
2,NNc1ccc2ccccc2n1,52% (inactive)
3,Cc1cc(NC(=S)SCc2ccc(F)cc2)c([N+](=O)[O-])cc1C,97% (active)
4,COC(=O)/C(=C\c1cn(C(C)=O)c2ccccc12)P(=O)(OC)OC,38% (inactive)
5,O=C(Nc1ccccc1)c1ccccc1O,84% (active)
6,CC(=O)c1c2c(cc3c1CC1(Cc4ccccc4C1=O)C3)CCC2 (centres undefined),29% (inactive)
7,CC(=O)c1c(-c2ccco2)c(C#N)c(=S)n(C2OC(CO)C(O)C(O)C2O)c1-c1ccccc1 (centres undefined),28% (inactive)
8,CC1(C)OC2C(CO)OC(n3ncc(=S)[nH]c3=O)C2O1 (centres undefined),45% (inactive)
9,C=C(C)C1CC/C(C)=C/CCC2(C)OC2CC/C(CO)=C\C1O (centres undefined),85% (active)
10,CC(C)CCSc1ncnc2nc[nH]c12,9% (inactive)
11,COC(=O)C1(Cc2ccc3c(c2)CCC3)Cc2ccc3c(c2C1O)CCC3 (centres undefined),94% (active)
12,Nc1ccc(C(=O)NN2C(=O)C(Cl)C2c2cc(Br)cc(Br)c2O)cc1 (centres undefined),76% (active)
13,COc1ccc(SC2=C(N(C)C(C)=O)C(=O)c3ccccc3C2=O)cc1,99% (active)
14,O=[N+]([O-])c1ccc(N/N=C/CCCCCCCCCCBr)c([N+](=O)[O-])c1,-6% (inactive)
15,O=C(c1ccccc1)c1cccc2ccccc12,-24% (inactive)
16,O=S1(=O)CCc2ccccc2C(Br)C1Br (centres undefined),99% (active)
17,CC(/C=N/NS(=O)(=O)c1ccc(C)cc1)=C(c1ccccc1)c1ccccc1,89% (active)
18,Cc1cc(CC(O)(C(F)(F)F)C(F)(F)F)cc(CC(O)(C(F)(F)F)C(F)(F)F)n1,98% (active)
19,O=S(=O)(c1cc(Cl)c(Cl)cc1Cl)N(CCCCCN(S(=O)(=O)c1cc(Cl)c(Cl)cc1Cl)S(=O)(=O)c1cc(Cl)c(Cl)cc1Cl)S(=O)(=O)c1cc(Cl)c(Cl)cc1Cl,-8% (inactive)
20,O=c1cc(-c2ccccc2)oc2ccc(-c3ccc4oc(-c5ccccc5)cc(=O)c4c3)cc12,39% (inactive)
